{
  "source": "the supplement of paper PMC11624193",
  "about": "“Coupling cellular drug-target engagement to downstream pharmacology with CeTEAM” (Nature Communications, 2024)",
  "data": [
    {"biological_target": "PARP1 L713F-nLuc biosensor (HCT116) (UniProt P09874)", "sequence (P09874 whole entry L713F, looked up)": "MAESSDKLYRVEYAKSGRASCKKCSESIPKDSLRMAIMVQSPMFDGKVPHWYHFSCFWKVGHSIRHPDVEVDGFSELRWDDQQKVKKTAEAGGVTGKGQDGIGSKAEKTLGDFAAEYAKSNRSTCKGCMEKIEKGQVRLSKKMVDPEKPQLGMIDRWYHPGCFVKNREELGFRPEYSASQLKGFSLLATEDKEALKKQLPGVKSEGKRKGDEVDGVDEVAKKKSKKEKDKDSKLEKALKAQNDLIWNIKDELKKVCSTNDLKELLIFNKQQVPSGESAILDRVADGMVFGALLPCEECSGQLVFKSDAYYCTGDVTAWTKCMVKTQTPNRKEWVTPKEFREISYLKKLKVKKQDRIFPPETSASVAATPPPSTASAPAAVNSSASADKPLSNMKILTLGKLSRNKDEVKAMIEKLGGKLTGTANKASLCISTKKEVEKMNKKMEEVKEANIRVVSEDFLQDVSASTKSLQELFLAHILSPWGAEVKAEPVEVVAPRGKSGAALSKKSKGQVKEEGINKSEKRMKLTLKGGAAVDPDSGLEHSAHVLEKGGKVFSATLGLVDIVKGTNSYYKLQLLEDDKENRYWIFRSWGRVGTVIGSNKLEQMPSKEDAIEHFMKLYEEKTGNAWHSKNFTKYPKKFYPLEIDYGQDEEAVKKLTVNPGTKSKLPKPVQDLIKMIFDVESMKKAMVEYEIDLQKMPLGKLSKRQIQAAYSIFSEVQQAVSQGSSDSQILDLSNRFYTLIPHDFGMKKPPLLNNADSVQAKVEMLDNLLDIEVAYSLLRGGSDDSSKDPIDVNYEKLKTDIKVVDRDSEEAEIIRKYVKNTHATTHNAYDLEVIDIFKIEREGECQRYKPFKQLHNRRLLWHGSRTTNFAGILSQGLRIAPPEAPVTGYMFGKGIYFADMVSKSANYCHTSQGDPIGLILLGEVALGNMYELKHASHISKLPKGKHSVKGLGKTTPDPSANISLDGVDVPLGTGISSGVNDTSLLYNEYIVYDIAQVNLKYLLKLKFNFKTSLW", "assay": "PARP1 L713F-nLuc/akaLuc ratio relative to DMSO control (biosensor stabilization) (fold change); higher = more PARP1 biosensor stabilization (target engagement / stabilizer), active = hit call of the paper", "conditions": "stock concentration (mM; final µM = stock mM x 1): 10; 24 h;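 active = log2 fold change beyond 2 SD from the library mean after excluding viability outliers; inactive = within 2 SD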", "values": [
      {"smiles": "CCN(CCN(C)C)C(=O)CNCc1cc(C(N)=O)ccn1", "note": "[KDOAM-25 (citrate)]", "PARP1 L713F-nLuc/akaLuc ratio": "1.15 (inactive)"},
      {"smiles": "Nc1ncc(-c2cccc(N3CCNCC3)c2)cc1C(=O)Nc1ccncc1", "note": "[PKC-iota inhibitor 1]", "PARP1 L713F-nLuc/akaLuc ratio": "1.02 (inactive)"},
      {"smiles": "O=c1c(O)c(-c2ccc(O)c(O)c2)oc2cc(O)c(O)c(O)c12", "note": "[Quercetagetin]", "PARP1 L713F-nLuc/akaLuc ratio": "0.792 (inactive)"},
      {"smiles": "CN[C@@H](C)C(=O)N[C@H]1CN(C(=O)CC(C)C)CC[C@H]2CC[C@@H](C(=O)NC(c3ccccc3)c3ccccc3)N2C1=O", "PARP1 L713F-nLuc/akaLuc ratio": "0.738 (inactive)"},
      {"smiles": "CCOc1ccn(-c2ccc(F)cc2)c(=O)c1C(=O)Nc1ccc(Oc2ccnc(N)c2Cl)c(F)c1", "PARP1 L713F-nLuc/akaLuc ratio": "1 (inactive)"},
      {"smiles": "CC(C)c1c(-c2cnn(C(C)(C)C)c2)nc2c(C#N)c[nH]n2c1=O", "PARP1 L713F-nLuc/akaLuc ratio": "1.58 (inactive)"}
    ]}
  ]
}
